Laboratory results: publication PMC7862700, “An all-to-all approach to the identification of sequence-specific readers for epigenetic DNA modifications on cytosine”

Tests used:
Test in all cases: DAPPL (digital affinity profiling via proximity ligation, sequencing); 10 mM Tris-HCl pH 7.5, 50 mM NaCl, 1 mM DTT, 4% glycerol, room temperature, 30 min; GST-TFs on glutathione beads, 16-mer random dsDNA library, 0.1% formaldehyde crosslink after washing; high values mean tight binding
Conditions in all cases: protein: recombinant; tags: N-terminal GST; dsDNA, one strand shown
[1] = biological target: T1, FLI1 (Homo sapiens, UniProt Q01543 1-452)
T1 sequence: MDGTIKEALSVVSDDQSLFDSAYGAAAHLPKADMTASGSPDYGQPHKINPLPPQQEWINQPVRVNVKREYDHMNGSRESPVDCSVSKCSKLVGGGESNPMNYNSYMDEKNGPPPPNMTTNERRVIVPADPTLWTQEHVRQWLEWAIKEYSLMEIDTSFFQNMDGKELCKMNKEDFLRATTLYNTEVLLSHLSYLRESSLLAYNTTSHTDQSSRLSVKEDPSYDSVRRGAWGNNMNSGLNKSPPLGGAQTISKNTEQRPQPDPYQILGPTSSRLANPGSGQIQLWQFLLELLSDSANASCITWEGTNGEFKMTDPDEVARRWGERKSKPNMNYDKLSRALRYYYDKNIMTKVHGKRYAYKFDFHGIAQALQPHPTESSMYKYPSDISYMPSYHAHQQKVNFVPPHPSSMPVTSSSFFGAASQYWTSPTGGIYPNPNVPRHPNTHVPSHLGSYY
Summary of the method: (§1)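 Binding signal is defined as a hexamer's read frequency for one factor over its frequency for the tag-only sample. To obtain reads, GST-fused human transcription factors were expressed in yeast, captured on glutathione beads, barcoded with DNA and pooled with that sample. Pools met 200 nmole of a 16-mer random double-stranded DNA library in Tris/NaCl/DTT/glycerol buffer for 30 min at room temperature before washing, 0.1% formaldehyde crosslinking, proximity ligation (BsaI/T4 ligase, 1 h, 37 °C), PCR and Illumina NextSeq500 sequencing.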

[2] = biological target: T2, ELK1 (Homo sapiens, UniProt P19419 1-428)
T2 sequence: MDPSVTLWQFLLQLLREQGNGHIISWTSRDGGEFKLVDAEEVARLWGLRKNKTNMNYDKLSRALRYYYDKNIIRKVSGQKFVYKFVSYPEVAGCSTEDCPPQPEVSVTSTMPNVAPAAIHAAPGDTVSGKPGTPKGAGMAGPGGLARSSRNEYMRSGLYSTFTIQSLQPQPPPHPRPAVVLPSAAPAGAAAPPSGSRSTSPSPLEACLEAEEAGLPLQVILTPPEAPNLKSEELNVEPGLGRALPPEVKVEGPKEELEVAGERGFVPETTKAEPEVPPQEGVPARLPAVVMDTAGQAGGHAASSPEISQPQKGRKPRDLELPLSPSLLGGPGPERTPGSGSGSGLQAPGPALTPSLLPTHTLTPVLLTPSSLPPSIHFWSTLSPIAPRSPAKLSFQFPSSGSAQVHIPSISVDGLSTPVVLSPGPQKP
Summary of the method: as §1

[3] = biological target: T3, GABPA (Homo sapiens, UniProt Q06546 1-454)
T3 sequence: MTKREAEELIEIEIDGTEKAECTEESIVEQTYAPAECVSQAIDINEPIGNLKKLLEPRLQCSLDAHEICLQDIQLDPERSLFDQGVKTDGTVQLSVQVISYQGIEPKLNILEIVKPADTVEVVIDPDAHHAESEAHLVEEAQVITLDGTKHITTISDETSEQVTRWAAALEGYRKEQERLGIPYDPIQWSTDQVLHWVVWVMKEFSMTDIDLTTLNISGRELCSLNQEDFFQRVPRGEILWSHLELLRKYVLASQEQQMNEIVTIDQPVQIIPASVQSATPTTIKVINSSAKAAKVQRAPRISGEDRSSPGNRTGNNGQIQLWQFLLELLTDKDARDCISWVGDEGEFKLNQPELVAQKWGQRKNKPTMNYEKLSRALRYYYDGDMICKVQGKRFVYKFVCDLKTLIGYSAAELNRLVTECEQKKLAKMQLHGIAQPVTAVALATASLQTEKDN
Summary of the method: as §1

[4] = biological target: T4, ERG (Homo sapiens, UniProt P11308 1-479)
T4 sequence: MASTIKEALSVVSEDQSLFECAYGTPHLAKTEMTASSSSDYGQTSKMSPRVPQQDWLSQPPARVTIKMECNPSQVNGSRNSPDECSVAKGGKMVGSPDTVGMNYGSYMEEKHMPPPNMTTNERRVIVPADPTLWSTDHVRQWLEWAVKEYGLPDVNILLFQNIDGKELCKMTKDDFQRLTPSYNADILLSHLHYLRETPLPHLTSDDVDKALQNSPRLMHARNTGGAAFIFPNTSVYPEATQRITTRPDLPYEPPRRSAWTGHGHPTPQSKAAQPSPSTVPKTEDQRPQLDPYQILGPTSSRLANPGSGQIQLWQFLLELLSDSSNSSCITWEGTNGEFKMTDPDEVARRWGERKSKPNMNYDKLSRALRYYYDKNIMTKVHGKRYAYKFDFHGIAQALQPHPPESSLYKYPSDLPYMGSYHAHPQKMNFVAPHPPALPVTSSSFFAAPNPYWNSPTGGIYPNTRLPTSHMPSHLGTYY
Summary of the method: as §1

[5] = biological target: ELF1 (Homo sapiens, UniProt P32519 1-619)
Summary of the method: as §1

[6] = biological target: T5, EHF (Homo sapiens, UniProt Q9NZC4 1-300)
T5 sequence: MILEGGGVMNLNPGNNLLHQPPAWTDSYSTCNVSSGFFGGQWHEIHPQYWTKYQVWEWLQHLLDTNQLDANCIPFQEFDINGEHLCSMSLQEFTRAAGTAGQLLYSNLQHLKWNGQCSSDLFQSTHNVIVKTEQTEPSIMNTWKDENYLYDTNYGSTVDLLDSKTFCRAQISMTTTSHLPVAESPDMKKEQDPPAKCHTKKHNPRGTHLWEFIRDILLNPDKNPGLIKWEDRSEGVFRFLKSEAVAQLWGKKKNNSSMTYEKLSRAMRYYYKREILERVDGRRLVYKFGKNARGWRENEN
Summary of the method: as §1

[7] = biological target: SPI1 (Homo sapiens, UniProt P17947 1-270)
Summary of the method: as §1

[8] = biological target: SPIB (Homo sapiens, UniProt Q01892 1-262)
Summary of the method: as §1

[9] = biological target: T6, ELK3 (Homo sapiens, UniProt P41970 1-407)
T6 sequence: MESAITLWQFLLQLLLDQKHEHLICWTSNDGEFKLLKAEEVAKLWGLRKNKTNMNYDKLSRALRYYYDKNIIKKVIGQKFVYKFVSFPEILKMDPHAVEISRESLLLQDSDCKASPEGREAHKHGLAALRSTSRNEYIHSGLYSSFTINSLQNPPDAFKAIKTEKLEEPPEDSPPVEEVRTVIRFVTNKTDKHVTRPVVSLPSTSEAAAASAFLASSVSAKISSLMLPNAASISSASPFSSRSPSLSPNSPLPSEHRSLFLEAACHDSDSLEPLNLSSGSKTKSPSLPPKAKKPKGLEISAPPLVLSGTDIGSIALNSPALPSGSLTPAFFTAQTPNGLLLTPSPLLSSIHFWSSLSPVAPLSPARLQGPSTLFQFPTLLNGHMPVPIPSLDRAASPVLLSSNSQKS
Summary of the method: as §1

Sequence of ELF1 (P32519 whole entry): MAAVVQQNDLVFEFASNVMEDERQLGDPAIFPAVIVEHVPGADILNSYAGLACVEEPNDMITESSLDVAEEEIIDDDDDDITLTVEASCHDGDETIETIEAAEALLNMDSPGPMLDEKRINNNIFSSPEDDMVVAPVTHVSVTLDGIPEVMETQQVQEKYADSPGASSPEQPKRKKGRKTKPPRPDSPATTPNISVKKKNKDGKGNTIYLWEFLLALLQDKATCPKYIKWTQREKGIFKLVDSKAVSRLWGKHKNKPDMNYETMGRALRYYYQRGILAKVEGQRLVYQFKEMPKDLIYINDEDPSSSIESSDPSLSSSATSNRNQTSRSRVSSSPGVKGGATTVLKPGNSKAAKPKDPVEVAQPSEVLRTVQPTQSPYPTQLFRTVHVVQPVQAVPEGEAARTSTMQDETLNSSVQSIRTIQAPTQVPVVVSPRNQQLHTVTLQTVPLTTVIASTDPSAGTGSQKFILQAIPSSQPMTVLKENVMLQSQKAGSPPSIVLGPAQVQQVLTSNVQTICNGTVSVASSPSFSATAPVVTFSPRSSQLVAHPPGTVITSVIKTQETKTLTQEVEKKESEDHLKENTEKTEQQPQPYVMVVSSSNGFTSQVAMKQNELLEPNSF
Sequence of SPIB (Q01892 whole entry): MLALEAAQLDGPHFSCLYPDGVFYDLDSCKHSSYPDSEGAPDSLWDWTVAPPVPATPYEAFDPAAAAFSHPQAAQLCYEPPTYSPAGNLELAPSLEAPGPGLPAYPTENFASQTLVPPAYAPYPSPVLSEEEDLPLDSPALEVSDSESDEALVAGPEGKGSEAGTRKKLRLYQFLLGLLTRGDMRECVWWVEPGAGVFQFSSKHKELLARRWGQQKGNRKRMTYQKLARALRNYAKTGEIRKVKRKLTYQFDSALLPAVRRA

TTACTA
binding signal [1]: 1.34 fold enrichment (6-mer frequency, TF over GST control)
binding signal [2]: 1.31 fold enrichment (6-mer frequency, TF over GST control)
binding signal [3]: 1.36 fold enrichment (6-mer frequency, TF over GST control)
binding signal [4]: 1.33 fold enrichment (6-mer frequency, TF over GST control)
binding signal [5]: 1.28 fold enrichment (6-mer frequency, TF over GST control)
binding signal [6]: 1.23 fold enrichment (6-mer frequency, TF over GST control)
binding signal [7]: 1.27 fold enrichment (6-mer frequency, TF over GST control)
binding signal [8]: 1.36 fold enrichment (6-mer frequency, TF over GST control)
binding signal [9]: 1.31 fold enrichment (6-mer frequency, TF over GST control)
